Experimental data taken from PubChem BioAssay (NCATS).
Records with an inconclusive call do not appear. The source made the active and inactive calls. The call rests on the fitted dose curve; in most records, active means well fitted curve in the direction sought with a large enough effect; inconclusive means small, poorly fitted or top-dose-only effect, or another doubt; inactive means no such curve, though single readings can be large; an effect the other way counts as inactive or inconclusive.

Legend:
[1] = test system: CRL-7250; test: Cytotoxic Profiling of Annotated Libraries Using Quantitative High-Throughput Screening (AID 1296008); conditions: Five cell lines viability, CellTiter-Glo ATP luminescence, 48-72 h; max response: hits give low values; further: nearly all actives have a fitted effect of over 60% in size; on max response: on the % scale 0 is the no-effect control and ±100 the full control effect
Summary of the method: (§1)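 Cytotoxicity was measured as CellTiter-Glo ATP luminescence, read after 10 min at room temperature. Compound treatment of the cells lasted 48 or 72 hr at 37 degrees Celsius in a qHTS format.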

[2] = test system: HaCat; test: as above; conditions: Five cell lines viability, CellTiter-Glo ATP luminescence, 48-72 h; max response: hits give low values
Summary of the method: as §1

[3] = test system: KB-3-1; test: as above; conditions: Five cell lines viability, CellTiter-Glo ATP luminescence, 48-72 h; max response: hits give low values
Summary of the method: as §1

[4] = test system: NIH3T3; test: as above; conditions: Five cell lines viability, CellTiter-Glo ATP luminescence, 48-72 h; max response: hits give low values
Summary of the method: as §1

[5] = test system: HACAT; test: qHTS assay to identify novel small-molecules to repurpose for Merkel cell carcinoma treatment (AID 1296009); conditions: MCC and control cell lines, CellTiter-Glo viability, 72 h; at 44.8 µM (top of the series) unless noted; further: nearly all actives have a fitted effect of over 60% in size
Summary of the method: (§2)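 Cell viability, measured as CellTiter-Glo luminescence, was normalized between DMSO and no-cell wells. The cells had been exposed to 8- or 11-point compound dilutions for 72 hr at 37 degree celsius.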

[6] = test system: NIH3T3; test: as above; conditions: MCC and control cell lines, CellTiter-Glo viability, 72 h; series mostly up to 44.8 µM
Summary of the method: as §2

[7] = test system: C33A; test: Primary qHTS to identify gynecologic anti-cancer compounds using libraries of approved drugs and bioactive compounds (AID 1345084); conditions: Gynecologic cancer cell panel viability, ATPlite luminescence, 48 h; series mostly up to 57.5 µM; further: on the % scale 0 is the no-effect control and ±100 the full control effect; nearly all actives have a fitted effect of over 55% in size
Summary of the method: (§3)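 Five-point cytotoxicity, 48 h drug exposure at 37 C, 5% CO2, on cells seeded 16 h beforehand. ATP content read by ATPlite luminescence.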

[8] = test system: CAOV3; test: as above; conditions: Gynecologic cancer cell panel viability, ATPlite luminescence, 48 h; series mostly up to 57.5 µM
Summary of the method: as §3

[9] = test system: CASKI; test: as above; conditions: Gynecologic cancer cell panel viability, ATPlite luminescence, 48 h; series mostly up to 57.5 µM
Summary of the method: as §3

[10] = test system: Es-2; test: as above; conditions: Gynecologic cancer cell panel viability, ATPlite luminescence, 48 h; series mostly up to 57.5 µM
Summary of the method: as §3

[11] = test system: HeLa; test: as above; conditions: Gynecologic cancer cell panel viability, ATPlite luminescence, 48 h; series mostly up to 57.5 µM
Summary of the method: as §3

[12] = test system: Hek293T; test: as above; conditions: Gynecologic cancer cell panel viability, ATPlite luminescence, 48 h, control line for the selectivity index; series mostly up to 57.5 µM
Summary of the method: as §3

[13] = test system: JEG-3; test: as above; conditions: Gynecologic cancer cell panel viability, ATPlite luminescence, 48 h; series mostly up to 57.5 µM
Summary of the method: as §3

[14] = test system: OV90; test: as above; conditions: Gynecologic cancer cell panel viability, ATPlite luminescence, 48 h; series mostly up to 57.5 µM
Summary of the method: as §3

[15] = test system: PA-1; test: as above; conditions: Gynecologic cancer cell panel viability, ATPlite luminescence, 48 h; series mostly up to 57.5 µM
Summary of the method: as §3

CNC(C)C(=O)NC(C(=O)N1CCCC1C(=O)Nc1snnc1-c1ccccc1)C1CCCCC1 (stereo not given)
inactive: max response [1] 0.759% | outcome [2] | max response [3] 3.39% | outcome [4] | outcome [5] | Potency [6] | Potency [7] | Potency [8] | Potency [9] | Potency [10] | Potency [11] | Potency [12] | Potency [13] | Potency [14] | Potency [15]

Cc1cc(C)c(S(=O)(=O)n2cc(C)cc2C)c(C)c1
inactive: max response [1] -3.09% | outcome [2] | max response [3] 2.85% | outcome [4] | outcome [5] | Potency [6] | Potency [7] | Potency [8] | Potency [9] | Potency [10] | Potency [11] | Potency [12] | Potency [13] | Potency [14] | Potency [15]

C=C1CCCC2(C)CCC(C(C)(C)OC3OC(C)C(O)C(O)C3OC(=O)/C(C)=C\C)CC12 (stereo not given)
inactive: max response [1] 3.11% | outcome [2] | max response [3] -8.14% | outcome [4] | outcome [5] inactive [at 17.4 µM] | Potency [6] | Potency [7] | Potency [8] | Potency [9] | Potency [10] | Potency [11] | Potency [12] | Potency [13] | Potency [14] | Potency [15]

CC1=C2C[C@@]3(C)C(CCC[C@@H]3C)C(O)C2OC1=O (stereo not given in full)
inactive: max response [1] 2.27% | outcome [2] | max response [3] 5.15% | outcome [4] | outcome [5] | Potency [6] | Potency [7] | Potency [8] | Potency [9] | Potency [10] | Potency [11] | Potency [12] | Potency [13] | Potency [14] | Potency [15]

COc1cc(F)c(C(C)C)cc1-c1ccc(C(F)(F)F)cc1CN1C(=O)OC(c2cc(C(F)(F)F)cc(C(F)(F)F)c2)C1C (stereo not given)
inactive: max response [1] 3.77% | outcome [2] | outcome [3] | outcome [4] | outcome [5] | Potency [6] | Potency [7] | Potency [8] | Potency [9] | Potency [10] | Potency [11] | Potency [12] | Potency [13] | Potency [14] | Potency [15]

CCCNCCc1ccc(NS(=O)(=O)c2ccc(OC(F)(F)F)cc2)cc1
inactive: max response [1] -2.99% | outcome [2] | max response [3] -2.39% | outcome [4] | outcome [5] | Potency [6] | Potency [7] | Potency [8] | Potency [9] | Potency [10] | Potency [11] | Potency [12] | Potency [13] | Potency [14] | Potency [15]

CC#CCn1c(N2CCCC(N)C2)nc2c1c(=O)n(Cc1nc(C)c3ccccc3n1)c(=O)n2C (stereo not given)
inactive: max response [1] 0.556% | outcome [2] | outcome [3] | outcome [4] | outcome [5] | Potency [6] | Potency [7] | Potency [8] | Potency [9] | Potency [10] | Potency [11] | Potency [12] | Potency [13] | Potency [14] | Potency [15]

C=C1CCC2C(C)(C)CCCC2(C)C1CC/C(C)=C\CO (stereo not given)
inactive: max response [1] 3.55% | outcome [2] | max response [3] 1.75% | outcome [4] | outcome [5] | Potency [6] | Potency [7] | Potency [8] | Potency [9] | Potency [10] | Potency [11] | Potency [12] | Potency [13] | Potency [14] | Potency [15]

CN(C)CCOc1cc(NS(=O)(=O)c2c(Cl)cc(C(F)(F)F)cc2Cl)ccc1Cl
inactive: max response [1] 2.92% | outcome [2] | max response [3] -11% | outcome [4] | outcome [5] | Potency [6] | Potency [7] | Potency [8] | Potency [9] | Potency [10] | Potency [11] | Potency [12] | Potency [13] | Potency [14] | Potency [15]

O=C(NCC1CCN(Cc2cccc(Cl)c2)CC1)[C@@H]1CCCN(c2ncnc3c2nc2n3CCCC2)C1
inactive: max response [1] 4.3% | outcome [2] | max response [3] -6.02% | outcome [4] | outcome [5] | Potency [6] | Potency [7] | Potency [8] | Potency [9] | Potency [10] | Potency [11] | Potency [12] | Potency [13] | Potency [14] | Potency [15]

O=C(Nc1ccccc1C(=O)Nc1ccc(CCO)cc1)c1ccc([N+](=O)[O-])cc1
inactive: max response [1] -0.113% | outcome [2] | outcome [3] | outcome [4] | outcome [5] | Potency [6] | Potency [7] | Potency [8] | Potency [9] | Potency [10] | Potency [11] | Potency [12] | Potency [13] | Potency [14] | Potency [15]

CCCn1cc2c(nc(NC(=O)Nc3ccc(OC)cc3)n3nc(-c4ccco4)nc23)n1
inactive: max response [1] 4.71% | outcome [2] | max response [3] 9% | outcome [4] | outcome [5] | Potency [6] | Potency [7] | Potency [8] | Potency [9] | Potency [10] | Potency [11] | Potency [12] | Potency [13] | Potency [14] | Potency [15]

C/C=C/C=C/C(=O)O[C@@H]1C=C2COC(=O)[C@]2(O)[C@@]2(C)CCCC(C)(C)[C@H]12
inactive: max response [1] -1.83% | outcome [2] | max response [3] 0.722% | outcome [4] | outcome [5] | Potency [6] | Potency [7] | Potency [8] | Potency [9] | Potency [10] | Potency [11] | Potency [12] | Potency [13] | Potency [14] | Potency [15]

CC1OC(=O)C[C@@H]2C(C(=O)O)=CO[C@@H](O[C@H]3O[C@H](CO)[C@@H](O)[C@H](O)[C@H]3O)[C@H]12 (stereo not given in full)
inactive: max response [1] -4.73% | outcome [2] | outcome [3] | outcome [4] | outcome [5] | Potency [6] | Potency [7] | Potency [8] | Potency [9] | Potency [10] | Potency [11] | Potency [12] | Potency [13] | Potency [14] | Potency [15]

CC(=O)O[C@@H]1CC[C@@]2(C)C(CC[C@]3(C)C2[C@H](O)C=C2[C@H]4[C@@H](C)[C@H](C)CC[C@]4(C)CC[C@]23C)[C@@]1(C)C(=O)O (stereo not given in full)
inactive: max response [1] -13.3% | outcome [2] | outcome [3] | outcome [4] | outcome [5] inactive [at 17.4 µM] | Potency [6] | Potency [7] | Potency [8] | Potency [9] | Potency [10] | Potency [11] | Potency [12] | Potency [13] | Potency [14] | Potency [15]

CN1CCN(C2=Nc3ccccc3Nc3ccc(OS(=O)(=O)C(F)(F)F)cc32)CC1
inactive: outcome [1] | outcome [2] | max response [3] -4.68% | outcome [4] | outcome [5] | Potency [6] | Potency [7] | Potency [8] | Potency [9] | Potency [10] | Potency [11] | Potency [12] | Potency [13] | Potency [14] | Potency [15]

O=c1[nH]c2ccccc2n1CCN1CCN(c2cccc(C(F)(F)F)c2)CC1
inactive: outcome [1] | outcome [2] | max response [3] -13.2% | outcome [4] | outcome [5] | Potency [6] | Potency [7] | Potency [8] | Potency [9] | Potency [10] | Potency [11] | Potency [12] | Potency [13] | Potency [14] | Potency [15]

CCOc1ccc(CCNC(=O)c2cc3sc(Cl)cc3n2C)cc1OCC
inactive: max response [1] -5.08% | outcome [2] | max response [3] -5.99% | outcome [4] | outcome [5] | Potency [6] | Potency [7] | Potency [8] | Potency [9] | Potency [10] | Potency [11] | Potency [12] | Potency [13] | Potency [14] | Potency [15]

COc1ccc2c(c1O[C@H]1CCNC1)CCC2
inactive: max response [1] -1.86% | outcome [2] | max response [3] -7.28% | outcome [4] | outcome [5] | Potency [6] | Potency [7] | Potency [8] | Potency [9] | Potency [10] | Potency [11] | Potency [12] | Potency [13] | Potency [14] | Potency [15]

CCCN1CCC=C(c2cc(-c3ccc(C)cc3)no2)C1
inactive: outcome [1] | outcome [2] | max response [3] 9.64% | outcome [4] | outcome [5] | Potency [6] | Potency [7] | Potency [8] | Potency [9] | Potency [10] | Potency [11] | Potency [12] | Potency [13] | Potency [14] | Potency [15]

CC(=O)NC[C@H]1CN(c2ccc(N3CCSCC3)c(F)c2)C(=O)O1
inactive: max response [1] 3.86% | outcome [2] | max response [3] -11.9% | outcome [4] | outcome [5] | Potency [6] | Potency [7] | Potency [8] | Potency [9] | Potency [10] | Potency [11] | Potency [12] | Potency [13] | Potency [14] | Potency [15]

CNCCCC1(c2ccccc2)OC(C)(C)c2ccccc21 (stereo not given)
inactive: max response [1] 3.46% | outcome [2] | max response [3] -1.28% | outcome [4] | outcome [5] | Potency [6] | Potency [7] | Potency [8] | Potency [9] | Potency [10] | Potency [11] | Potency [12] | Potency [13] | Potency [14] | Potency [15]

C1=Cc2ccccc2C(=C2CCN(CCCCc3nn[nH]n3)CC2)c2ccccc21
inactive: outcome [1] | outcome [2] | max response [3] -8.87% | outcome [4] | outcome [5] | Potency [6] | Potency [7] | Potency [8] | Potency [9] | Potency [10] | Potency [11] | Potency [12] | Potency [13] | Potency [14] | Potency [15]
